# From PubChem BioAssay
# Test system: Human papillomavirus type 1a protein E7 (residues 44-93)
# Test: HPV1a E7 fragment binders on microarrays, primary screen, biochemical, small-molecule microarray, residues 44-93, 635 nm fluorescence (AID 1108);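 also: E7 fragment applied at 1 µg/mL in TBST for 1 h at 4 C; score combines spot fluorescence with its signal to noise ratio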
# Conditions: small-molecule microarray binding, fluorescence 635 nm; higher = more signal
row,SMILES,composite z-score
1,COc1ccc([Si](C)(C)[C@@H]2[C@@H](CCO)O[C@]3(C(=O)N(Cc4ccccc4)c4ccc(N5C(=O)c6cccc7cccc5c67)cc43)[C@H]2C)cc1,-0.432
2,O=C(Cc1ccccc1)[C@H]1C2C=CCCC(c3ccccc3)=C2CN1Cc1ccccc1 (stereo partly drawn),-0.75
3,COc1ccccc1CN1C(=O)c2ccccc2[C@](Cc2ccccc2I)(C(=O)O)[C@@H]1c1ccc(CO)cc1,1.42
4,Cc1cc(C)c(C(O)C2C=CC3C(=O)N(c4ccccc4)C(=O)C3N2Nc2ccccc2F)c(C)c1 (stereo not drawn),0.0453
5,CN(C)c1ccc(C(O)C2C=CC3C(=O)NC(=O)C3N2Nc2ccccn2)cc1 (stereo not drawn),1.34
6,C[N+](C)(C)CCCC[C@@H]1NC(=O)[C@@H]2C[C@H](C(=O)NCCCCCCN)[C@H](c3cccc(OCCO)c3)N2C1=O,0.896
7,CCN(CC)c1ccc(N2CC=CC34O[C@@H]5/C=C\CCCOC(=O)C5[C@H]3C(=O)N(C(C)CO)[C@@H]4C2=O)cc1 (stereo partly drawn),-0.0836
8,CCCCC=C[C@@H](NC(=O)OCc1ccccc1Cl)c1ccccc1,1.4
9,CCCN1C(=O)[C@]2(Cc3ccccc31)N=C(c1ccc(OCCCO)cc1)O[C@@H]2c1ccccc1,1.42
10,C=CCNC(=O)[C@H]1[C@@H]2C(=O)O[C@@H](c3ccccc3)[C@@H](c3ccccc3)N2[C@@H](c2ccccc2OCCO)[C@]12C(=O)N(C(=O)OCCOC)c1ccc(C#CC3(O)CCCCCC3)cc12,1.25
11,CN1C(=O)C2C=CC(C(O)c3cccn3C)N(Nc3ccc([N+](=O)[O-])cc3[N+](=O)[O-])C2C1=O (stereo not drawn),0.0443
12,CCCCC(CC)C(O)C1C=CC2C(=O)N(c3ccccc3)C(=O)C2N1Nc1ccccc1F (stereo not drawn),1.41
13,COCCOC(=O)N1C(=O)[C@@]2(c3ccccc31)[C@H](C(=O)NC[C@H](O)c1ccccc1)[C@H]1C(=O)O[C@H](c3ccccc3)[C@H](c3ccccc3)N1[C@@H]2c1ccc(O)cc1,1.44

# Test system: not listed separately
# Test: modulators of HCV replicon luciferase signal, primary screen, HCV replication inhibitor project, Huh7 cells, luciferase reporter (AID 1109);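 also: huh7 hepatoma cells harbouring a luciferase neomycin HCV replicon reporter; luciferase luminescence as measure of HCV replicon replication; test concentration not given here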
# Conditions: 48 h, higher = more signal
row,SMILES,z-score
1,CCCNC(=O)[C@@H]1c2ccccc2C(=O)N(Cc2ccc(OC(F)(F)F)cc2)[C@H]1c1ccc(CO)cc1,-0.808
2,O=C1OCCC=C[C@H]2OC34C=CCN(Cn5nnc6ccccc65)C(=O)[C@H]3N(CCCO)C(=O)[C@@H]4C12 (stereo partly drawn),-0.642
3,CCOC(=O)C[C@H]1[C@H](OC(=O)c2ccc(-c3ccccc3)cc2)[C@@H](NC(=O)CC(C)C)c2cc(OCCCO)ccc2N1C(=O)c1ccc2ccccc2n1,-1.3
4,COCCOC(=O)N1C(=O)[C@@]2(c3cc(C#CC4=CCCCC4)ccc31)[C@H](c1ccccc1OCCO)N1[C@H](c3ccccc3)[C@H](c3ccccc3)OC(=O)[C@H]1[C@@H]2C(=O)NC[C@H](O)c1ccccc1,-3.19
5,COCCCNC(=O)[C@@]1(Sc2ccc(C)cc2)CC(=O)N(C2Cc3ccccc3C2)[C@@H]1c1ccc(CO)cc1,-0.849
6,COc1cc2c(cc1O)C(c1ccc(CN3CCCC3)cc1)N(Cc1cc3c(cc1Br)OCO3)CC2 (stereo not drawn),-2.92
7,CC(C)(C)OC(=O)CC[C@@]1(C(=O)NCC(O)CO)N=C(c2ccc(OCCCO)cc2)O[C@@H]1c1ccccc1CN=[N+]=[N-] (stereo partly drawn),-0.75
8,Cc1ccc(S[C@]2(C(=O)NCCN3CCOCC3)CC(=O)N(Cc3ccccc3Cl)[C@@H]2c2ccc(CO)cc2I)cc1,-1.25
9,CC1CC/C=C\[C@H]2OC34C=CCN(C(C)(C)C)C(=O)[C@H]3N(CCCCCO)C(=O)[C@@H]4C2C(=O)O1 (stereo partly drawn),0.095
10,COc1ccc(CCNC(=O)[C@@]2(c3ccc([N+](=O)[O-])cc3)CC(=O)N(C3CCCCC3)[C@@H]2c2ccc(CO)cc2)cc1,-0.88
11,COCCOC(=O)N1C(=O)[C@@]2(c3cc(C#CCNC(N)=O)ccc31)[C@H](C(N)=O)[C@H]1C(=O)O[C@H](c3ccccc3)[C@H](c3ccccc3)N1[C@@H]2c1ccccc1OCCO,-0.814
12,COC(=O)[C@@H]1N=C(c2ccc(OCCCO)cc2)O[C@@H]1C,2.62
13,O=C(c1ccccc1)N1C(=O)[C@]2(Cc3ccccc31)N=C(c1ccc(OCCCO)cc1)O[C@@H]2c1ccccc1,-2.94
14,O=C(NCCN1CCOCC1)[C@@H]1c2ccccc2C(=O)N(C2Cc3ccccc3C2)[C@H]1c1ccc(CO)cc1,-1.42
15,CCCCC(CC)C(O)C1C=CC2C(=O)N(C)C(=O)C2N1Nc1ccccc1 (stereo not drawn),-0.813
16,CC[C@@H]1C=C(C(=O)O)[C@H](c2ccc(C#N)cc2)N1S(=O)(=O)c1ccc(C)cc1,-0.651
17,[N-]=[N+]=Nc1ccccc1C[C@@]1(C(N)=O)N=C(c2ccc(OCCCO)cc2)O[C@@H]1c1ccccc1N=[N+]=[N-],-2.35
18,C=CC[C@@H](OC(=O)Nc1ccc(SC)cc1)c1ccc(O)c(F)c1,0.56

row,SMILES,z-score
1,CS(=O)(=O)CCOC(=O)C1=CC(c2ccc(CO)cc2)=CC(C2CC2)N(Cc2sc3ccccc3c2Cl)C=C1C(=O)OCCS(C)(=O)=O (stereo not drawn),-1.7
2,CCOC(=O)C[C@H]1[C@H](OC(=O)c2ccccc2-c2ccccc2)[C@@H](NC(=O)c2ccc3ccccc3n2)c2cc(OCCCO)ccc2N1C(=O)Cc1ccc(OC)cc1,-2.09
3,CCOC(=O)C1=C[C@@H](C(C)(C)C)N(S(=O)(=O)c2ccc(C)cc2)[C@H]1c1cccc2ccccc12,-2.28
4,Cc1ccc(S[C@]2(C(=O)O)CC(=O)N(C3CCCCC3)[C@@H]2c2ccc(CO)cc2I)cc1,-0.298
5,COc1ccc([Si](C)(C)[C@@H]2[C@@H](CCO)O[C@]3(C(=O)N(Cc4ccccc4)c4ccc(N5C(=O)c6cccc7cccc5c67)cc43)[C@H]2C)cc1,-4.17
6,O=C(Cc1ccccc1)[C@H]1C2C=CCCC(c3ccccc3)=C2CN1Cc1ccccc1 (stereo partly drawn),-0.576
7,COc1ccccc1CN1C(=O)c2ccccc2[C@](Cc2ccccc2I)(C(=O)O)[C@@H]1c1ccc(CO)cc1,-0.127
8,Cc1cc(C)c(C(O)C2C=CC3C(=O)N(c4ccccc4)C(=O)C3N2Nc2ccccc2F)c(C)c1 (stereo not drawn),0.937
9,CN(C)c1ccc(C(O)C2C=CC3C(=O)NC(=O)C3N2Nc2ccccn2)cc1 (stereo not drawn),-0.125
10,C[N+](C)(C)CCCC[C@@H]1NC(=O)[C@@H]2C[C@H](C(=O)NCCCCCCN)[C@H](c3cccc(OCCO)c3)N2C1=O,-0.0759
11,CCN(CC)c1ccc(N2CC=CC34O[C@@H]5/C=C\CCCOC(=O)C5[C@H]3C(=O)N(C(C)CO)[C@@H]4C2=O)cc1 (stereo partly drawn),-0.261
12,CCCCC=C[C@@H](NC(=O)OCc1ccccc1Cl)c1ccccc1,-0.0468
13,CCCN1C(=O)[C@]2(Cc3ccccc31)N=C(c1ccc(OCCCO)cc1)O[C@@H]2c1ccccc1,-3.29
14,C=CCNC(=O)[C@H]1[C@@H]2C(=O)O[C@@H](c3ccccc3)[C@@H](c3ccccc3)N2[C@@H](c2ccccc2OCCO)[C@]12C(=O)N(C(=O)OCCOC)c1ccc(C#CC3(O)CCCCCC3)cc12,-2.88
15,CN1C(=O)C2C=CC(C(O)c3cccn3C)N(Nc3ccc([N+](=O)[O-])cc3[N+](=O)[O-])C2C1=O (stereo not drawn),-0.0091
16,CCCCC(CC)C(O)C1C=CC2C(=O)N(c3ccccc3)C(=O)C2N1Nc1ccccc1F (stereo not drawn),-0.508
17,COCCOC(=O)N1C(=O)[C@@]2(c3ccccc31)[C@H](C(=O)NC[C@H](O)c1ccccc1)[C@H]1C(=O)O[C@H](c3ccccc3)[C@H](c3ccccc3)N1[C@@H]2c1ccc(O)cc1,-0.986
